Source: PubChem
A selection: hits, their analogues and other compounds. The true share with any hit is near 17%.
HepG2 tox – kills HepG2 cells in TGF-b inhibitor counter-screen; Potency, µM (series often up to 46.1 µM), inactives show at the top dose activity change, negative = cytotoxicity, most hits filed as cytotoxic; HepG2 CAGA-GFP viability, ATP luminescence, 18 h; 0.76% of 410,000 active
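HepG2 CAGA-GFP cells (1000/well, DMEM with 1% FBS) received compound, then TGF-beta at 500 pg/mL final, and were incubated 18 hours at 37 degrees C. Viability was read by CellTiter-Glo luminescence. Media-only wells were set as complete cell-killing and DMSO as no toxicity.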
HT1080NT lethal – kills 2HG-producing HT-1080-NT fibrosarcoma cells; 1.6% of 360,000 active; HT-1080-NT fibrosarcoma viability, CellTiter-Glo ATP luminescence, 48 h; Potency, µM (series often up to 46.1 µM), inactives show at the highest dose activity, negative = less viability, actives largely listed as cytotoxic; AID 686970;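 also: NT is the 2HG producing partner of a matched IDH1 knockdown line; 0% = DMSO-treated cells and -100% = media-only wells without cells; nearly all actives have a fitted effect of over 55% in size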
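Read-out is CellTiter-Glo luminescence after 10 minutes at room temperature, following 48 hours' compound treatment of HT-1080-NT cells (750 cells/well, RPMI, 5% FBS, 37 degrees C).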
TDP1 cell CPT – growth inhibition of DT40 Tdp1-/-;hTDP1 cells with camptothecin (screen for TDP1 inhibitors); chicken DT40 Tdp1-/-;hTDP1 cells + 20 nM CPT, ATP luminescence, 48 h; Potency, µM (doses to about 46.2 µM), without a hit: top-dose activity change, negative = growth inhibition, most hits filed as inhibitors; 12% of 420,000 active; AID 686979; also: % is scaled to controls: 0 for no effect and ±100 for the full control effect; nearly all actives have a fitted effect of over 55% in size
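Chicken DT40 Tdp1-/- cells stably complemented with human TDP1 were seeded at 400 cells/well in medium containing 20 nM camptothecin, exposed to pin-transferred compounds, and grown at 37 °C for at least 48 hr. Viability was read as ATP luminescence.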
DT40 TDP1 no CPT – qHTS for Inhibitors of human tyrosyl-DNA phosphodiesterase 1 (TDP1): qHTS in cells in absence of CPT. AID 686978, 2013. 15% of 420,000 active. DT40 Tdp1-/- hTDP1 cells, no CPT, ATP luminescence, 48 h. Potency, µM (titrated, usually from 46.2 µM), without a hit: top-dose activity change, negative = growth inhibition, actives largely listed as inhibitors; also: % is scaled to controls: 0 for no effect and ±100 for the full control effect; nearly all actives have a fitted effect of over 55% in size
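Chicken DT40 Tdp1-/- cells stably complemented with human TDP1 were seeded at 400 cells/well with DMSO in place of 20 nM camptothecin. After compound pinning, cells grew at least 48 hr at 37 °C; viability read by CellTiter-Glo luminescence.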
TGFb SMAD3 inh – inhibitors of TGF-b signaling | HepG2 CAGA-GFP TGF-b/SMAD3 reporter, GFP fluorescence, 18 h; TGF-beta stimulated, 500 pg/mL final | Potency, µM (titrated, usually from 46.1 µM), without a hit: at the top dose activity, negative = inhibition, most hits filed as inhibitors | 1.2% of 410,000 active; also: % is scaled to controls: 0 for no effect and ±100 for the full control effect; nearly all actives have a fitted effect of over 65% in size
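First, reporter cells (HEPG2 CAGA-GFP) rested 2 h at 37 degrees C. Next, compounds were pinned in and TGF-beta added to 500 pg/mL final. After 18 h, GFP was imaged per cell and summed per well.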
HT1080 IDH1KD tx – kills HT-1080 cells with IDH1 knockdown; HT-1080 IDH1 knockdown viability, ATP luminescence, 48 h; Potency, µM (doses to about 46.1 µM), inactives show top-dose activity, negative = toxicity, most hits filed as cytotoxic; 2% of 360,000 active;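 also: 0% = DMSO wells and -100% = cell-free medium wells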
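Using the IDH1-knockdown HT-1080 line run in the same batch and compound series as the NT line, viability after 48 h at 37 °C was determined by CellTiter-Glo luminescence and expressed as % activity.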
Active calls of the source: *. Calls follow the shape of the dose curve; as a rule, active = well fitted curve in the direction sought with a large enough effect; inconclusive = small, poorly fitted or top-dose-only effect, or another doubt; inactive = no such curve, though single readings can be large; an effect the other way counts as inactive or inconclusive. Potency is read from the fitted curve at half-maximal effect.

How did c1ccc2nc(-c3nc4ccccc4o3)ccc2c1 do in these assays?
HepG2 tox: -80%; HT1080NT lethal: 10µM*; TDP1 cell CPT: 14µM*; DT40 TDP1 no CPT: inconclusive; TGFb SMAD3 inh: inconclusive; HT1080 IDH1KD tx: 13µM*

What do the screens show for `Cc1c(Cl)cccc1NC(=O)c1oc2ccc(S(=O)(=O)N3CCCCCC3)cc2c1C`?
HepG2 tox: -5%; TDP1 cell CPT: inconclusive; DT40 TDP1 no CPT: 8.2µM*; TGFb SMAD3 inh: 22%

What do the screens show for `C=CCn1nc(C(=O)Nc2ccc(OC)cc2)cc1-c1sc(NC(=O)c2ccccc2)nc1C`?
HT1080NT lethal: -20%; TDP1 cell CPT: 18µM*; DT40 TDP1 no CPT: inconclusive; HT1080 IDH1KD tx: -24%

How did CC(C)Oc1cccc(C(=O)C2CCCN(C(=O)c3cc(C4CC4)[nH]n3)C2)c1 (configuration not stated) do in these assays?
HepG2 tox: -5%; HT1080NT lethal: -3%; TDP1 cell CPT: -23%; DT40 TDP1 no CPT: inconclusive; TGFb SMAD3 inh: 2%; HT1080 IDH1KD tx: 0%

How did COC(=O)C1N2C(=O)N(C)[C@H](C(=O)OC)[C@H]2SC1(C)C (some centres not stated) do in these assays?
HepG2 tox: 3%; TDP1 cell CPT: -9%; DT40 TDP1 no CPT: -3%; TGFb SMAD3 inh: -2%

Results for COc1cccc(/C=N/Nc2nc(Nc3ccccc3)nc(-n3nc(C)cc3C)n2)c1O ?
HepG2 tox: -43%; HT1080NT lethal: 6.5µM*; TDP1 cell CPT: 0.82µM*; DT40 TDP1 no CPT: 0.58µM*; TGFb SMAD3 inh: 1.6µM*; HT1080 IDH1KD tx: 7.3µM*

How did Cc1c(C(=O)N2CCCCC2)c(S(=O)(=O)N(C)Cc2ccccc2)c(C)n1C do in these assays?
HepG2 tox: 9%; HT1080NT lethal: -2%; TDP1 cell CPT: -12%; DT40 TDP1 no CPT: 4%; TGFb SMAD3 inh: -3%; HT1080 IDH1KD tx: -2%

How did CCC(Sc1nnc2c3ccccc3n(CC)c2n1)C(=O)Nc1nnc(C(C)C)s1 (configuration not stated) do in these assays?
HepG2 tox: -37%; TDP1 cell CPT: inconclusive; DT40 TDP1 no CPT: inconclusive; TGFb SMAD3 inh: 4%

How did O=C(O)/C=C/c1cccc(NS(=O)(=O)c2ccccc2)c1 do in these assays?
HepG2 tox: 9%; HT1080NT lethal: 6%; TDP1 cell CPT: 2%; DT40 TDP1 no CPT: 7%; TGFb SMAD3 inh: 6%; HT1080 IDH1KD tx: 20%

What do the screens show for `COC(=O)c1cc(S(=O)(=O)NCCc2ccc(Cl)cc2)c[nH]1`?
HepG2 tox: -102%; HT1080NT lethal: 8%; TDP1 cell CPT: 18µM*; DT40 TDP1 no CPT: 12µM*; TGFb SMAD3 inh: inconclusive; HT1080 IDH1KD tx: 0%

Results for O=C(CSc1nc2cc(Cl)ccc2s1)c1ccco1 ?
HepG2 tox: 7%; HT1080NT lethal: 2%; TDP1 cell CPT: -6%; DT40 TDP1 no CPT: inconclusive; TGFb SMAD3 inh: -13%; HT1080 IDH1KD tx: 2%

Results for O=C(NCCc1cccc(F)c1)C1CCC(=O)N(CCCc2ccccc2)C1 (configuration not stated) ?
HepG2 tox: 4%; HT1080NT lethal: 4%; TDP1 cell CPT: 18µM*; DT40 TDP1 no CPT: inconclusive; TGFb SMAD3 inh: 16%; HT1080 IDH1KD tx: 3%
